Assay results from PubChem BioAssay (NCATS).
Results filed as inconclusive are left out. Calls of active or inactive are those of the source. Calls follow the shape of the dose curve; as a rule, active = well fitted inhibition curve with a large enough effect; inconclusive = small, poorly fitted or top-dose-only effect; inactive = flat fitted curve, though single readings scatter.

Tests used:
Experiment in all cases: qHTS profiling for inhibitors of Plasmodium falciparum proliferation (AID 504749); also: nearly all actives have a fitted effect of over 60% in size
Settings in all cases: P. falciparum in erythrocytes, SYBR Green DNA, 72 h; series mostly up to 28.7 µM
7G8 = system: 7G8
In short: (§1)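 Fluorescence of SYBR Green-bound parasite DNA, read at 485/535 nm, served as the growth measure. Infected erythrocytes were cultured with compound 72 h; artemisinin (0.29 uM) and DMSO wells defined the normalization range.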

CP201 = system: CP201
In short: as §1

CP247 = system: CP247
In short: as §1

C2A = system: C2A
In short: as §1

CP192 = system: CP192
In short: as §1

CP237 = system: CP237
In short: as §1

3D7 = system: 3D7
In short: as §1

AA1029 = system: AA1029
In short: as §1

ATS189 = system: ATS189
In short: as §1

ATS95 = system: ATS95
In short: as §1

CP185 = system: CP185
In short: as §1

CP191 = system: CP191
In short: as §1

CP194 = system: CP194
In short: as §1

CP203 = system: CP203
In short: as §1

CP211 = system: CP211
In short: as §1

CP215 = system: CP215
In short: as §1

CP217 = system: CP217
In short: as §1

CP238 = system: CP238
In short: as §1

CP250 = system: CP250
In short: as §1

AS120 = system: AS120
In short: as §1

Measured: Potency
Potency is read from the fitted curve at half-maximal effect.

CN1C(=O)[C@@H](NC(=O)c2cc3ccccc3[nH]2)N=C(c2ccccc2)c2ccccc21
active: 7G8 11.2 µM
inactive: CP201 | CP247

CN1CCc2cc(Cl)c(O)cc2[C@H]2c3ccccc3CC[C@@H]21
active: 7G8 11.2 µM | CP237 5.62 µM
inactive: C2A | CP192 | CP201

COP(=O)(OC)C(O)C(Cl)(Cl)Cl (configuration not stated)
inactive: 3D7 | 7G8 | AA1029 | ATS189 | ATS95 | C2A | CP185 | CP191 | CP192 | CP194 | CP201 | CP203 | CP211 | CP215 | CP217 | CP237 | CP238 | CP247 | CP250

OC(c1ccccc1)(c1ccccc1)C1CCNCC1
inactive: 3D7 | AA1029 | AS120 | ATS189 | ATS95 | C2A | CP185 | CP191 | CP192 | CP194 | CP201 | CP203 | CP211 | CP215 | CP217 | CP237 | CP238 | CP247 | CP250

CC(Cc1ccccc1)NCc1ccccc1Cl (configuration not stated)
inactive: 3D7 | C2A | CP191 | CP192 | CP201 | CP211 | CP215 | CP250
active: 7G8 11.2 µM

C#C[C@]1(O)CC[C@H]2[C@@H]3CCC4=CC(=O)CCC4=C3C=C[C@@]21CC
active: 3D7 7.94 µM | 7G8 11.2 µM | ATS95 10 µM | CP191 3.16 µM | CP237 0.178 µM | CP247 3.55 µM
inactive: CP192 | CP211

CC(C)[N+](C)(CCC(C(N)=O)(c1ccccc1)c1ccccc1)C(C)C
inactive: 3D7 | AA1029 | AS120 | ATS189 | ATS95 | C2A | CP185 | CP191 | CP192 | CP194 | CP201 | CP203 | CP211 | CP215 | CP217 | CP237 | CP238 | CP247 | CP250
